Data from PubChem BioAssay AID1159580 (chemical genetic matrix, 2015).
Hit rate of the full screen: of about 5,500 compounds, about 2,000 (36%) were called active. Inconclusive results (about 18%) are left out. Cut-off read from the data, not from the text of the source: active = normalized growth mostly below about 0.91 (no sharp cut-off); inconclusive = no clear call, values can overlap the other calls; inactive = mostly above about 0.92. The list shows a part of the results.

Assay: chemical genetic growth profiling, strain panel (AID 1159580);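 note: tested at 20 µM; growth read once vehicle control cultures reached saturation at 30 °C; 1 = growth at the plate median or of vehicle wells; lower values mean less growth of the strain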
Settings: growth OD

Measured: normalized growth

COc1cc(O)c2c(c1)C(=O)c1cc(C)cc(O)c1C2=O
inactive: S. cerevisiae deletion strains, locus YJR075W, strain HOC1, hits give low values 1 | S. cerevisiae deletion strains, locus YKL009W, strain mrt4, hits give low values 0.921 | S. cerevisiae deletion strains, locus YKL068W, hits give low values 1.01 | S. cerevisiae deletion strains, locus YKL085W, strain MDH1 (second series), hits give low values 0.98 | S. cerevisiae deletion strains, locus YKL085W, strain MDH1, hits give low values 0.98 | S. cerevisiae deletion strains, locus YKL160W, strain elf1, hits give low values 0.997 | S. cerevisiae deletion strains, locus YKL190W, strain CNB1, hits give low values 1.02 | S. cerevisiae deletion strains, locus YKR001C, strain vps1, hits give low values 1.02 | S. cerevisiae deletion strains, locus YKR026C, strain gcn3, hits give low values 0.997 | S. cerevisiae deletion strains, locus YKR091W, strain srl3, hits give low values 0.981 | S. cerevisiae deletion strains, locus YLL001W, strain dnm1, hits give low values 0.994 | S. cerevisiae deletion strains, locus YLL026W, hits give low values 0.995 | S. cerevisiae deletion strains, locus YLL041C, strain sdh2, hits give low values 0.988 | S. cerevisiae deletion strains, locus YLR027C, strain aat2, hits give low values 0.986 | S. cerevisiae deletion strains, locus YLR039C, strain RIC1, hits give low values 0.846 | S. cerevisiae deletion strains, locus YLR058C, strain SHM2, hits give low values 1 | S. cerevisiae deletion strains, locus YLR102C, strain apc9, hits give low values 0.997 | S. cerevisiae deletion strains, locus YLR113W, strain HOG1, hits give low values 0.979 | S. cerevisiae deletion strains, locus YLR221C, strain rsa3, hits give low values 0.995 | S. cerevisiae deletion strains, locus YLR258W, strain gsy2, hits give low values 0.978 | S. cerevisiae deletion strains, locus YLR262C, strain YPT6, hits give low values 0.884 | S. cerevisiae deletion strains, locus YLR268W, strain sec22, hits give low values 0.924 | S. cerevisiae deletion strains, locus YLR320W, strain mms22, hits give low values 0.962 | S. cerevisiae deletion strains, locus YLR330W, strain CHS5, hits give low values 1.01 | S. cerevisiae deletion strains, locus YLR342W, strain FKS1 (second series), hits give low values 1.02 | S. cerevisiae deletion strains, locus YLR342W, strain FKS1, hits give low values 0.994 | S. cerevisiae deletion strains, locus YLR357W, strain rsc2, hits give low values 0.945 | S. cerevisiae deletion strains, locus YLR370C, strain arc18, hits give low values 0.986 | S. cerevisiae deletion strains, locus YLR371W, strain rom2, hits give low values 1 | S. cerevisiae deletion strains, locus YLR384C, strain iki3, hits give low values 0.977 | S. cerevisiae deletion strains, locus YLR418C, strain cdc73, hits give low values 1 | S. cerevisiae deletion strains, locus YML016C, strain PPZ1, hits give low values 1.01 | S. cerevisiae deletion strains, locus YML120C, strain ndi1, hits give low values 1 | S. cerevisiae deletion strains, locus YML124C, strain tub3, hits give low values 1 | S. cerevisiae deletion strains, locus YMR058W, strain fet3, hits give low values 1.01 | S. cerevisiae deletion strains, locus YMR078C, strain ctf18, hits give low values 0.982 | S. cerevisiae deletion strains, locus YMR125W, strain sto1, hits give low values 0.995 | S. cerevisiae deletion strains, locus YMR129W, hits give low values 0.992 | S. cerevisiae deletion strains, locus YMR205C, strain PFK2, hits give low values 0.97 | S. cerevisiae deletion strains, locus YMR223W, strain ubp8, hits give low values 0.974 | S. cerevisiae deletion strains, locus YMR231W, strain pep5, hits give low values 0.979 | S. cerevisiae deletion strains, locus YMR263W, strain SAP30, hits give low values 1.01 | S. cerevisiae deletion strains, locus YMR307W, strain GAS1, hits give low values 0.931 | S. cerevisiae deletion strains, locus YNL067W, strain RPL9B, hits give low values 0.989 | S. cerevisiae deletion strains, locus YNL071W, strain lat1, hits give low values 0.998 | S. cerevisiae deletion strains, locus YNL128W, strain TEP1, hits give low values 1.02 | S. cerevisiae deletion strains, locus YNL153C, strain GIM3, hits give low values 1 | S. cerevisiae deletion strains, locus YNL183C, strain NPR1, hits give low values 0.99 | S. cerevisiae deletion strains, locus YNL209W, strain ssb2, hits give low values 0.985 | S. cerevisiae deletion strains, locus YNL233W, strain BNI4, hits give low values 0.986 | S. cerevisiae deletion strains, locus YNL248C, strain rpa49, hits give low values 0.987 | S. cerevisiae deletion strains, locus YNL271C, strain bni1, hits give low values 0.996 | S. cerevisiae deletion strains, locus YNL298W, strain CLA4, hits give low values 0.91 | S. cerevisiae deletion strains, locus YNL322C, strain KRE1 (second series), hits give low values 0.974 | S. cerevisiae deletion strains, locus YNL322C, strain KRE1, hits give low values 1.01 | S. cerevisiae deletion strains, locus YNR049C, strain mso1, hits give low values 0.987 | S. cerevisiae deletion strains, locus YNR052C, strain pop2, hits give low values 0.992 | S. cerevisiae deletion strains, locus YOL006C, strain TOP1, hits give low values 0.775 | S. cerevisiae deletion strains, locus YOL012C, strain htz1 1.44 | S. cerevisiae deletion strains, locus YOL147C, strain pex11, hits give low values 1.02 | S. cerevisiae deletion strains, locus YOR001W, strain rrp6, hits give low values 1.01 | S. cerevisiae deletion strains, locus YOR061W, strain CKA2, hits give low values 1 | S. cerevisiae deletion strains, locus YOR070C, strain gyp1, hits give low values 0.979 | S. cerevisiae deletion strains, locus YOR080W, strain dia2, hits give low values 0.978 | S. cerevisiae deletion strains, locus YOR083W, strain WHI5, hits give low values 0.984 | S. cerevisiae deletion strains, locus YOR106W, strain vam3, hits give low values 0.991 | S. cerevisiae deletion strains, locus YOR136W, strain idh2, hits give low values 0.997 | S. cerevisiae deletion strains, locus YOR144C, strain elg1, hits give low values 1 | S. cerevisiae deletion strains, locus YOR184W, strain ser1, hits give low values 0.971 | S. cerevisiae deletion strains, locus YOR231W, strain MKK1, hits give low values 1.02 | S. cerevisiae deletion strains, locus YOR265W, strain rbl2, hits give low values 0.983 | S. cerevisiae deletion strains, locus YOR270C, strain vph1, hits give low values 0.978 | S. cerevisiae deletion strains, locus YOR290C, strain snf2, hits give low values 0.93 | S. cerevisiae deletion strains, locus YOR316C, strain cot1, hits give low values 1 | S. cerevisiae deletion strains, locus YPL051W, strain arl3, hits give low values 0.939 | S. cerevisiae deletion strains, locus YPL055C, strain LGE1, hits give low values 0.999 | S. cerevisiae deletion strains, locus YPL078C, strain atp4, hits give low values 1 | S. cerevisiae deletion strains, locus YPL106C, strain sse1, hits give low values 0.973 | S. cerevisiae deletion strains, locus YPL240C, strain hsp82, hits give low values 0.98 | S. cerevisiae deletion strains, locus YPL256C, strain CLN2, hits give low values 1.03 | S. cerevisiae deletion strains, locus YPR119W, strain clb2, hits give low values 0.984 | S. cerevisiae deletion strains, locus YPR141C, strain kar3, hits give low values 1.01 | S. cerevisiae deletion strains, locus YPR163C, strain tif3, hits give low values 0.949 | S. cerevisiae deletion strains, locus YPR167C, strain met16, hits give low values 0.999 | S. cerevisiae deletion strains, strain wtn01, hits give low values 0.995 | S. cerevisiae strains, strain wild type, hits give low values 1.01
active: S. cerevisiae deletion strains, locus YLR262C, strain YPT6 (second series), hits give low values 0.845 | S. cerevisiae deletion strains, locus YML032C, strain rad52, hits give low values 0.812 | S. cerevisiae deletion strains, locus YNL250W, strain rad50, hits give low values 0.834 | S. cerevisiae deletion strains, locus YNL307C, strain MCK1, hits give low values 0.862 | S. cerevisiae deletion strains, locus YOR069W, strain VPS5, hits give low values 1.12 [resistant]
